Compound activity deposited in PubChem BioAssay by several laboratories.
Rows were chosen to be rich in hits. Some 27% of all compounds tested hit in one or more screens of this group.
CYP2C9 inhib: blockers of cytochrome P450 2C9 activity – biochemical, luminescence, ADME assay, primary screen. P11712. CYP2C9 Supersomes, luciferin-H conversion. inhibition, % at 5 µM. actives 20% (n = 96,000). AID 777, 2007;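 active = blocking of liver enzyme CYP2C9 beyond about 50% at 5 µM, limit read from the data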
Target sequence (P11712 whole entry, looked up): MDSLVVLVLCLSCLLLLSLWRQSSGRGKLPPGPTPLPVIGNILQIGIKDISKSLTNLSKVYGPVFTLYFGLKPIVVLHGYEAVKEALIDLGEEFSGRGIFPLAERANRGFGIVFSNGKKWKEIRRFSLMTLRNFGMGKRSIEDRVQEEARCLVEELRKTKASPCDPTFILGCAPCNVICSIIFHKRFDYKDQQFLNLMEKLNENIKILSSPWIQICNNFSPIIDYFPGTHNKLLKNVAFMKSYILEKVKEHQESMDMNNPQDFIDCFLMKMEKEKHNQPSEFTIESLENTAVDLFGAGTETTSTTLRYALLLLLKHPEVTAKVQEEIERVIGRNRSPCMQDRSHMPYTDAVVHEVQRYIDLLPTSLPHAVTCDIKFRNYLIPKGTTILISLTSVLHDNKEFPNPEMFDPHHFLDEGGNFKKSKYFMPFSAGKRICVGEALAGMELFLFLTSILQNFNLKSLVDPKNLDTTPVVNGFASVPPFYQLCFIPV
CYP2C9 activ: human CYP2C9 activators, primary screen, biochemical, luminescence; actives 1.4% (n = 96,000); activation factor at 5 µM; recombinant CYP2C9, luciferin-H conversion; hits give high values; factor 1 = untreated enzyme, 0 = blocked;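 active = activation factor of 2 or more for CYP2C9 at a 5 µM dose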
CYP2C19 activ: human CYP2C19 activators, primary screen, biochemical, luminescence | 96,000 tested, under 10 active | recombinant CYP2C19, luciferin-H EGE luminescence; hits give high values; 0 = fully inhibited enzyme, 1 = untreated enzyme | Cytochrome P450 2C19 (Homo sapiens), P33261 | activation factor at 5 µM | AID 1025, 2008;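 active = activation factor of at least 2 at 5 µM in the primary screen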
CYP2C19 inh: blockers of cytochrome P450 2C19 activity – biochemical, luminescence, ADME assay, primary screen. CYP2C19 Supersomes, luciferin-H EGE luminescence, 30 min. inhibition, % at 5 µM. actives 21% (n = 96,000);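 active = CYP2C19 inhibition above a set limit at 5 µM in the primary screen, cut at about 50% in these data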
Cav3 T inh: Cav3.2 calcium influx blockers – cell-based, Fluo-4 calcium fluorescence, FDSS, MLSMR library, primary screen. Voltage-dependent T-type calcium channel subunit alpha-1H (Homo sapiens), O95180. Cav3.2-expressing cells; hits give low values. AID 449739, 2010. B-score at 10 µM. actives 4% (n = 100,000);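 active = single-dose well whose peak fluorescence ratio is a statistical outlier from its plate by either plate-standardised score or position-corrected B-score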
Hits are given with their value; . = inactive; / = no result shown.

SMILES	CYP2C9 inhib	CYP2C9 activ	CYP2C19 activ	CYP2C19 inh	Cav3 T inh
CCN(CC)S(=O)(=O)c1ccc2c(c1)nc(SCC(=O)N1CCCCCC1)n2-c1ccc(OC)cc1	81	.	.	.	.
CC(NC(=O)C(Cc1ccccc1)NC(=O)c1ccccc1)C(=O)O (configuration not stated)	.	.	.	.	.
Cc1cc(S(=O)(=O)N2CCN(c3c(C)cccc3C)CC2)ccc1F	98	.	.	97	.
Cc1onc(-c2ccccc2)c1C(=O)N1CCCSC1=Nc1ccccc1	61	.	.	98	.
C=CCOc1nc2c(c(=O)n(C)c(=O)n2C)n1Cc1c(Cl)cccc1Cl	.	.	.	62	.
COc1ccc(SCC(=O)c2cc(C)c(OC(=S)N(C)C)c(C)c2)cc1	.	.	.	87	-4.5
CCCc1cc(=O)[nH]c(-n2[nH]c3c(c2=O)CCCC3)n1	.	.	.	.	/
COC(=O)c1cc(NC2c3ccccc3C(=O)N2CCN2CCOCC2)cc(C(=O)OC)c1 (configuration not stated)	.	.	.	98	.
O=C(NCc1cccs1)C1CC(=O)N(C2CCCC2)C1 (configuration not stated)	.	.	.	.	.
CCC1=C(OC(=O)N(CC)CC)N2C(=O)OC(=NCCc3c[nH]c4ccccc34)[C@]2(C)[C@H]2C1=CC[C@H]1C(=O)N(C)C(=O)[C@H]12	/	/	/	/	.
O=C(Cc1ccccc1)N/N=C\c1ccc(Br)o1	.	.	.	.	.
COC(=O)C1=C(C)N(c2ccc(OC)c(OC)c2)C(=O)C1	73.9	.	.	.	.
CCCc1cc(C(N)=O)c(NC(=O)c2cc(C)on2)s1	64	.	.	.	.
C=CCn1c(=O)/c(=C/c2cc(OC)c(OC)c(OC)c2)s/c1=C(/C#N)c1nc2ccccc2n1C	.	.	.	.	.
Cc1ccc(-c2nnc(-c3ccncc3)n2-c2ccc(C)cc2)cc1	.	.	.	.	.
COc1ccc(S(=O)(=O)N(Cc2cc3cc(C)ccc3[nH]c2=O)CC2CCCO2)cc1 (configuration not stated)	60	.	.	.	.
O=C(Nc1ccccc1Oc1ccccc1)c1ccc(Br)o1	.	.	.	.	.
COc1ccc(S(=O)(=O)Nc2ccccc2C(=O)NCc2ccco2)cc1Br	51	.	.	.	-3.8
CCOC(=O)c1cnn(CC2CCCCC2)c1N	92	.	.	60	.
O=C(COC(=O)c1ccccc1NC(=O)c1ccco1)Nc1ncc(Cl)cc1Cl	64	.	.	.	.
Cc1cc(C)c(C)c(S(=O)(=O)Nc2ccc(OCC(=O)O)cc2)c1C	76.2	.	.	.	.
COC(=O)C1=C(CSc2nncn2C)NC(=O)NC1c1ccc(F)cc1 (configuration not stated)	.	.	.	.	.
Cc1cc(C)cc(C(=O)NCCn2cc(SCC(=O)N3CCOCC3)c3ccccc32)c1	.	.	.	.	.
COCCNC(=O)COC(=O)CSCc1nc2ccccc2s1	.	.	.	.	.
O=C(c1ccc(S(=O)(=O)N2CCOCC2)cc1)N1CCCc2ccccc21	.	.	.	56	.
SMILES	CYP2C9 inhib	CYP2C9 activ	CYP2C19 activ	CYP2C19 inh	Cav3 T inh
COc1ccc2cc(CN(CC3CCCO3)S(=O)(=O)c3ccc(C(C)=O)cc3)c(=O)[nH]c2c1 (configuration not stated)	60	.	.	.	.
O=C(NCCN1C(=O)C2C3C=CC(C3)C2C1=O)N1CCCCC1 (configuration not stated)	.	.	.	.	.
C=CCn1c2ccccc2c2nnc(SCC(=O)Nc3c(C)n(C)n(-c4ccccc4)c3=O)nc21	.	.	.	.	3.79
CCCCn1nnnc1NCc1cc(OC)c(OC)cc1OC	.	.	.	61	.
CCCCNc1ncnc2c1cnn2-c1ccc(Cl)cc1	70.4	.	.	.	.
O=C(/C=C/c1ccc(O)cc1)c1c(O)cc(O)cc1O	/	/	/	/	.
O=C(Nc1ccc(N2CCCC2)cc1)c1ccccc1F	/	/	/	/	.
Cc1cccc(N(CC(=O)NCCSCc2ccco2)S(=O)(=O)c2ccccc2)c1	71	.	.	68	-4.1
Oc1c(/C=N/c2ncn[nH]2)ccc2ccccc12	.	.	.	.	.
Nc1c(C(=O)NC2CCCC2)sc2nc(-c3cccs3)ccc12	.	.	.	71.9	.
COC(=O)COc1ccc(S(=O)(=O)NCc2cccnc2)cc1C	.	.	.	.	.
Brc1ccc(-c2nnc3n2-c2ccccc2CC3)cc1	63	.	.	86	.
CCN(CCCNC(=O)C1CCC(=O)N1Cc1ccc(C)cc1)c1cccc(C)c1 (configuration not stated)	.	.	.	.	-3.4
COc1cc(NC(=O)c2ccc(COc3ccccc3Br)o2)cc(OC)c1OC	.	.	.	.	.
CC(=O)Nc1ccc(NC(=O)CC2Nc3cccc4cccc(c34)NC2=O)cc1 (configuration not stated)	63	.	.	.	/
CCN(CC)c1ccc2cc(C(N)=O)c(=O)oc2c1	/	/	/	/	.
COC(=O)C(C)Oc1ccc(-c2nccc(-c3cccs3)n2)cc1 (configuration not stated)	65	.	.	.	/
C=CCNC(=O)c1onc(CSc2cccc(OC)c2)c1C(=O)O	66.6	.	.	.	.
S=C(c1ccc(-c2ccccc2Cl)o1)N1CCOCC1	.	.	.	.	.
CC1(C)CC(=O)c2c(nc3ccccc3c2N)C1	.	.	.	.	.
Cc1ccc(NC(=O)CN2C(=O)N/C(=C/c3ccco3)C2=O)cc1	.	.	.	.	/
CCOc1ccc(S(=O)(=O)Nc2ccccc2C(=O)NCc2ccco2)cc1	70	.	.	100	.
Cc1cc(C(=O)CN2C(=O)NC3(CCCc4ccccc43)C2=O)c(C)n1Cc1ccccc1 (configuration not stated)	71	.	.	56	-4.4
O=C(CN1C(=O)c2cccc3cccc1c23)N1CCN(Cc2ccc3c(c2)OCO3)CC1	/	/	/	/	.
CC1Cc2ccccc2N1C(=O)CSc1nnnn1-c1ccc2c(c1)OCCO2 (configuration not stated)	.	.	.	.	.
Cc1cc(C(=O)Nc2ccccc2)c(C)o1	.	.	.	61	/
NC(=O)C1CCN(C(=O)CSc2nc3ccccc3s2)CC1	.	.	.	.	.
COc1ccc(OC)c(C(C)NC=O)c1 (configuration not stated)	.	.	.	.	.
CCCCc1nnc(NC(=O)C(C)Sc2nc(N)cc(=O)[nH]2)s1 (configuration not stated)	.	.	.	.	.
